Activity calls are given as the source filed them. Calls come from the whole dose curve; as a rule, active = well fitted curve in the direction sought with a large enough effect in the repeat runs; inconclusive = weak or mixed curves; inactive = flat fitted curve, though single readings scatter.
Experiment: qHTS assay to test for compound auto fluorescence at 590 nm (red) in HepG2 cells (AID 720674)
Settings: HepG2 autofluorescence, red 540/590 nm, 1 h; series mostly up to 91.3 µM
Summary of the method: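 Intrinsic compound fluorescence in the red window (Ex/Em 540/590 nm) is measured in attached HepG2 cells exposed for 1 hr, DMSO vehicle as baseline, benchmarked to Rose Bengal sodium.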
% is set by controls: 0 for no effect and ±100 for the full control effect.

Structure (SMILES) | outcome | fluorescence, relative to Rose Bengal
O=CCCc1ccccc1 | inactive | –
CC1=C2[C@H](/C=C(\C)C(=O)O)CC[C@@H](C)[C@H]2CC1 | inactive | –
Oc1ccccc1F | inactive | –
CCOc1ccc(NC(N)=O)cc1 | inactive | –
COc1ccc2nc(NC(=O)Nc3ccccc3)sc2c1 | inactive | –
CCC/C=C/CO | inactive | –
CN1C(=O)CC(c2ccccc2)C1=O (stereo unspecified) | inactive | –
Cc1ccc(C(C)C)cc1O | inactive | –
Cc1c[nH]c(=S)[nH]c1=O | inactive | –
CC1=NN(c2cc(Cl)c(S(=O)(=O)O)cc2Cl)C(=O)C1N=Nc1ccc(S(=O)(=O)O)cc1 (stereo unspecified) | inactive | –
CCOc1ccc(OCC)c(Cl)c1 | inactive | –
Cc1ccc([N+](=O)[O-])c(N)c1 | inactive | –
CCCCN1C[C@H](O)[C@@H](O)[C@H](O)[C@H]1CO | inactive | –
CN1CCN(C2=Nc3ccccc3Oc3ccc(Cl)cc32)CC1 | – | 0.128% [at 18.6 µM] (inactive)
CN1[C@@H]2CC[C@H]1CC(OC(=O)c1c[nH]c3ccccc13)C2 (stereo partly specified) | inactive | –
CC1CN(c2ccccc2)NC1=O (stereo unspecified) | inactive | –
CC(C)=CCCC(C)CCOC=O (stereo unspecified) | inactive | –
Cc1cc2c(s1)Nc1ccccc1N=C2N1CCN(C)CC1 | inactive | –
O=C1CCCCC1C1CCCCC1 (stereo unspecified) | inactive | –
CCC(=O)c1ccc2c(c1)N(CCCN(C)C)c1ccccc1S2 | inactive | –
CN(C)CCOc1ccccc1Cc1ccccc1 | inactive | –
CCOc1ccc(NS(=O)(=O)c2ccc(N)cc2)nn1 | inactive | –
Cn1cnc2c(F)c(Nc3ccc(Br)cc3Cl)c(C(=O)NOCCO)cc21 | inactive | –
CCCCCCCCCCCCCCCCOP(=O)([O-])OCC[N+](C)(C)C | inactive | –
CCN(CCCc1ccccc1)CCCc1ccccc1 | – | 0.32% [at 18.6 µM] (inactive)
CCCCCCCCCCCCOCCOS(=O)(=O)O | inactive | –
CCNCCO | inactive | –
O=C(CC(=O)C(F)(F)F)c1ccccc1 | inactive | –
O=[N+]([O-])c1nccn1CO[C@@H](CO)[C@H](O)CO | inactive | –
C[C@@H]1CN(c2c(F)c(F)c3c(=O)c(C(=O)O)cn(C4CC4)c3c2F)C[C@H](C)N1 | inactive | –

Experiment: qHTS assay to test for compound auto fluorescence at 535 nm (green) in HepG2 cells (AID 720675)
Settings: green autofluorescence 485/535 nm, 1 h; series mostly up to 91.3 µM

Structure (SMILES) | outcome | fluorescence, % of fluorescein control
O=CCCc1ccccc1 | inactive | –
CC1=C2[C@H](/C=C(\C)C(=O)O)CC[C@@H](C)[C@H]2CC1 | inactive | –
Oc1ccccc1F | inactive | –
COc1ccc2nc(NC(=O)Nc3ccccc3)sc2c1 | inactive | –
CCC/C=C/CO | inactive | –
CN1C(=O)CC(c2ccccc2)C1=O (stereo unspecified) | inactive | –
Cc1ccc(C(C)C)cc1O | inactive | –
Cc1c[nH]c(=S)[nH]c1=O | inactive | –
CC1=NN(c2cc(Cl)c(S(=O)(=O)O)cc2Cl)C(=O)C1N=Nc1ccc(S(=O)(=O)O)cc1 (stereo unspecified) | inactive | –
CCOc1ccc(OCC)c(Cl)c1 | inactive | –
Cc1ccc([N+](=O)[O-])c(N)c1 | inactive | –
CCCCN1C[C@H](O)[C@@H](O)[C@H](O)[C@H]1CO | inactive | –
CC(C)O | inactive | –
CN1[C@@H]2CC[C@H]1CC(OC(=O)c1c[nH]c3ccccc13)C2 (stereo partly specified) | inactive | –
CN1CCC[C@@H]1Cc1c[nH]c2ccc(CCS(=O)(=O)c3ccccc3)cc12 | inactive | –
CC1CN(c2ccccc2)NC1=O (stereo unspecified) | inactive | –
CCC(=O)c1ccc2c(c1)N(CCCN(C)C)c1ccccc1S2 | inactive | –
CN(C)CCOc1ccccc1Cc1ccccc1 | inactive | –
Cn1cnc2c(F)c(Nc3ccc(Br)cc3Cl)c(C(=O)NOCCO)cc21 | inactive | –
CCCCCCCCCCCCCCCCOP(=O)([O-])OCC[N+](C)(C)C | inactive | –
CCN(CCCc1ccccc1)CCCc1ccccc1 | – | -0.0397% [at 18.6 µM] (inactive)
CCCCCCCCCCCCOCCOS(=O)(=O)O | inactive | –
CCNCCO | inactive | –
O=C(CC(=O)C(F)(F)F)c1ccccc1 | inactive | –
O=[N+]([O-])c1nccn1CO[C@@H](CO)[C@H](O)CO | inactive | –
C[C@@H]1CN(c2c(F)c(F)c3c(=O)c(C(=O)O)cn(C4CC4)c3c2F)C[C@H](C)N1 | inactive | –
